The record followed here is PubChem BioAssay (Tox21).

“And” between values parts separate entries of the source, which are not always exact repeats. Equal values may be shown once. Records with an inconclusive call do not appear. Some compounds were tested as several samples or in several runs, with calls that do not always agree. The source made the active and inactive calls. Unless noted, calls come from the whole dose curve; as a rule, active = well fitted curve in the direction sought with a large enough effect in the repeat runs; inconclusive = weak or mixed curves; inactive = no such curve, though single readings can be large; an effect the other way counts as inactive or inconclusive.

Experiment [1] in a line: qHTS assay to identify small molecule agonists of the RXR signaling pathway - cell viability counter screen (AID 1159529). Note: nearly all actives have a fitted effect of over 50% in size. Note: potency is the fitted concentration of half-maximal effect. Summed up: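 Same-well viability check after the LiveBLAzer FRET read: CellTiter-Glo added, luminescence measured after 30 min at room temperature. Reporter HEK 293T cells had been treated with compounds for 16 hr following a 5 hr preincubation.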
The nature of experiment [2]: qHTS assay to identify small molecule antagonists of the retinoid acid receptor (RAR) signaling pathway - cell viability counter screen (AID 1159551). Note: nearly all actives have a fitted effect of over 35% in size. Note: potency is the fitted concentration of half-maximal effect. Summed up: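 Cells (C3RL4) are plated, incubated overnight, dosed with compound in DMSO, then given retinol at 1 uM final. After 6 h at 37 C, CellTiter-Glo is added and luminescence read following 30 min at room temperature.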

A short description of experiment [3]: qHTS assay to identify small molecule antagonists of the estrogen related receptor (ERR) signaling pathway from Tox21 library - cell viability counter screen (AID 1224834). Note: nearly all actives have a fitted effect of over 30% in size. Note: potency is the fitted concentration of half-maximal effect. Summed up:
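ERR cells, 2,000/well; 6 h settle at 37 C/5% CO2; pin-tool compound transfer in DMSO; 17.5 h at 37 C; CellTiter-Fluor, 30 min; fluorescence intensity.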
(Quantitative high-throughput screening tests each substance at several concentrations.)

For experiment [4], the target named is Luciferin 4-monooxygenase (Photinus pyralis) (UniProt P08659). Nature of the experiment: qHTS assay to identify small molecule inhibitors of firefly luciferase (AID 1224835). Note: nearly all actives have a fitted effect of over 25% in size. Note: potency is the fitted concentration of half-maximal effect. Summed up:
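Quantitative HTS format; KM concentrations of both substrates. Purified P. pyralis FLuc activity quantified from luminescence images.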

Experiment [5] can be described thus: qHTS assay to identify small molecule agonists of the constitutive androstane receptor (CAR) signaling pathway - cell viability counter screen (AID 1224836). Note: series mostly up to about 92 µM; nearly all actives have a fitted effect of over 45% in size. Summed up: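 Compound titrations (15 concentrations) went onto HepG2-CYP2B6-hCAR cells 4 h after seeding, alongside PK11195 at a final 0.75 uM; a 23 h, 37 C/5% CO2 incubation preceded CellTiter-Fluor viability measurement.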

Experiment [6] in a line: qHTS assay to identify small molecule antagonists of the constitutive androstane receptor (CAR) signaling pathway - cell viability counter screen (AID 1224837). Note: series mostly up to about 92 µM; nearly all actives have a fitted effect of over 45% in size. The procedure, abridged:
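Viability was measured with CellTiter-Fluor in a HepG2 line carrying stably transfected hCAR and a CYP2B6-2.2kb construct. Cells were exposed for 23 hr at 37 C to 15 compound concentrations with 50 nM CITCO as agonist.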

Experiment [7] concerns the target Nuclear receptor subfamily 1 group I member 3 (Homo sapiens) (UniProt Q14994). Nature of the experiment: qHTS assay to identify small molecule antagonists of the constitutive androstane receptor (CAR) signaling pathway (AID 1224838).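 Note: HepG2 cells stably expressing hCAR with CYP2B6 luciferase reporter stimulated by CITCO; nearly all actives have a fitted effect of over 40% in size.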 The procedure, abridged:
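Antagonist mode used CITCO at a final 50 nM to activate CAR in human hepatoma HepG2 cells carrying stable hCAR and a 2.2 kb CYP2B6 promoter-luciferase construct. Compounds were tested at 15 concentrations over 24 h, with luminescence as the end point.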

The target is the same in experiment [8]. In words: qHTS assay to identify small molecule agonists of the constitutive androstane receptor (CAR) signaling pathway (AID 1224839). Note: series mostly up to about 92 µM; nearly all actives have a fitted effect of over 15% in size. The procedure, abridged:
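In this screen, CAR-driven CYP2B6 promoter activity is measured by luminescence in HepG2-CYP2B6-hCAR cells after 24 h with test compounds and 0.75 uM PK11195 (final concentration).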

The nature of experiment [9]: qHTS assay to identify small molecule antagonists of the estrogen related receptor signaling pathway with the pleiotropic PPARgamma coactivator (PGC) from Tox21 10K library - cell viability counter screen (AID 1224840; active = well fitted cell-killing curve with a large enough effect in the repeat runs, not every such curve was filed as active; note: nearly all actives have a fitted effect of over 40% in size; note: potency is the fitted concentration of half-maximal effect). The procedure, abridged: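 Multiplexed viability counter screen in the PGC/ERR cell line: cells treated with DMSO-dissolved compounds for 17.5 hours at 37 C, then viability measured as CellTiter-Fluor fluorescence.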

Experiment [10] in a line: qHTS assay to identify small molecule antagonists of the estrogen related receptor signaling pathway with the pleiotropic PPARgamma coactivator (PGC) from Tox21 10K library (AID 1224841; call rule not given here; note: actives are mostly falling curves and most rising ones were filed inactive; nearly all actives have a fitted effect of over 50% in size; note: potency is the fitted concentration of half-maximal effect). Summed up:
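Steps: plate 2,000 PGC/ERR cells per well; incubate 6 h at 37 C with 5% CO2; transfer compounds from DMSO stocks by pin tool; incubate 18 h at 37 C; add One-Glo; measure luminescence 30 min later.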

Experiment [11] can be described thus: qHTS assay to identify small molecule agonists of the estrogen related receptor signaling pathway with the pleiotropic PPARgamma coactivator (PGC) from Tox21 10K library (AID 1224842). Note: nearly all actives have a fitted effect of over 15% in size. The procedure, abridged: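 PGC/ERR reporter cells (NTP line) were seeded 2,000 per well, rested 6 h at 37 C/5% CO2, then pin-dosed with compounds in DMSO for 18 h at 37 C; luciferase read by One-Glo luminescence after 30 min at room temperature.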

For experiment [12], the target named is Thyrotropin receptor (Homo sapiens) (UniProt P16473). Nature of the experiment: qHTS assay to identify small molecule agonists of the thyroid stimulating hormone receptor (TSHR) signaling pathway (AID 1224843; calls by dose curve; note: nearly all actives have a fitted effect of over 45% in size). Summed up: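 Using 15 concentrations per compound in triplicate, cAMP production was monitored in TSHR-HEK293 cells after 30 min compound incubation at RT; HTRF reagents followed, with fluorescence intensity recorded after 1 h.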
Thyrotropin receptor (Homo sapiens), sequence (P16473 whole entry, looked up): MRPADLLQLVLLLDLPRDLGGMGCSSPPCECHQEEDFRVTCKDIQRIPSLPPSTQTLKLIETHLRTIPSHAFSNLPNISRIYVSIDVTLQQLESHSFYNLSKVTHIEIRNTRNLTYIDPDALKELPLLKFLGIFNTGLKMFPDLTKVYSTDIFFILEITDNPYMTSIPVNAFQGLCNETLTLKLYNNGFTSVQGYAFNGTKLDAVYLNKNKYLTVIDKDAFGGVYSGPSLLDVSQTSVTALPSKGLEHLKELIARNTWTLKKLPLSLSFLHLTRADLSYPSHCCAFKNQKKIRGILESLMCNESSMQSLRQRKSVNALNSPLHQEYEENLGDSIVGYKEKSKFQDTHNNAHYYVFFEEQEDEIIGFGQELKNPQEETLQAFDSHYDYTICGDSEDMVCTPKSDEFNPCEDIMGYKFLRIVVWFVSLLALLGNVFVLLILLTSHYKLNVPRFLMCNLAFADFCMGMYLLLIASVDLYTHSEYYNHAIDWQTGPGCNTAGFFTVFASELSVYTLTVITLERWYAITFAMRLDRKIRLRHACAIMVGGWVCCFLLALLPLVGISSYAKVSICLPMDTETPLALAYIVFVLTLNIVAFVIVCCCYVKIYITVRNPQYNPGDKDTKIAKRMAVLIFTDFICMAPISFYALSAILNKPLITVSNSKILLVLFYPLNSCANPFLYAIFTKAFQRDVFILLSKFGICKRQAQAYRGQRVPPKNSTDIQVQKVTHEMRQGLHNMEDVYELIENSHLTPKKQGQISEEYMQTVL

Experiment [13] can be described thus: qHTS assay to identify small molecule antagonists of the estrogen related receptor (ERR) signaling pathway - cell viability counter screen (AID 1224818). Note: series mostly up to about 46 µM. The procedure, abridged:
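ERR cells, 2,000/well; 6 h settle at 37 C/5% CO2; compound pin transfer (DMSO); 17.5 h at 37 C; CellTiter-Fluor, 30 min, fluorescence read.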

Experiment [14] in a line: qHTS assay to identify small molecule antagonists of the estrogen related receptor (ERR) signaling pathway (AID 1224819;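 note: luminescence from an ERR-driven luciferase reporter measured with One-Glo reagent; series mostly up to about 46 µM; nearly all actives have a fitted effect of over 50% in size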). Summed up:
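qHTS in ERR cells, 2,000/well, 1536 format. Cpd (DMSO) added after 6 h settle, 18 h 37 C. One-Glo luminescence, 30 min RT.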

Experiment [15] can be described thus: qHTS assay to identify small molecule agonists of the estrogen related receptor (ERR) signaling pathway (AID 1224820). Summed up:
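Luminescence readout (One-Glo, 30 min RT) from NTP-supplied ERR cell line exposed to compounds for 18 h at 37 C. Cells seeded 2,000 per well and pre-incubated 6 h before pin-tool compound transfer.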

For experiment [16], the system named is estrogen-related receptor alpha (ERRalpha) with PGC-1alpha coactivator, human. In words: qHTS assay to identify small molecule antagonists of the estrogen related receptor signaling pathway with the pleiotropic PPARgamma coactivator (PGC) (AID 1224821; calls by dose curve;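 note: series mostly up to about 46 µM; lower luminescence signal means antagonism of PGC/ERR signalling; nearly all actives have a fitted effect of over 50% in size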). Summed up: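 PGC/ERR reporter cells; 6 h pre-incubation 37 C/5% CO2; pin-tool compound in DMSO, 18 h 37 C; One-Glo added, 30 min RT; luminescence read. qHTS antagonist mode.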

Experiment [17] is described as follows: qHTS assay to identify small molecule antagonists of the estrogen related receptor signaling pathway with the pleiotropic PPARgamma coactivator (PGC) cell viability counter screen (AID 1224822;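 note: series mostly up to about 46 µM; viability read after 17.5 h compound exposure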). Summed up:
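Multiplexed viability counter screen run in PGC/ERR cells treated with compounds for 17.5 h at 37 C; live-cell protease signal measured by CellTiter-Fluor fluorescence.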

Experiment [18] can be described thus: qHTS assay to identify small molecule agonists of the estrogen related receptor signaling pathway with the pleiotropic PPARgamma coactivator (PGC) (AID 1224823). Summed up: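 Luminescence readout (One-Glo, 30 min RT) from PGC/ERR cell line treated 18 h at 37 C with pin-tool-delivered DMSO compound solutions; cells plated 6 h before dosing. Quantitative HTS format.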

Nuclear receptor subfamily 1 group I member 3 (Homo sapiens), sequence (Q14994 whole entry, looked up): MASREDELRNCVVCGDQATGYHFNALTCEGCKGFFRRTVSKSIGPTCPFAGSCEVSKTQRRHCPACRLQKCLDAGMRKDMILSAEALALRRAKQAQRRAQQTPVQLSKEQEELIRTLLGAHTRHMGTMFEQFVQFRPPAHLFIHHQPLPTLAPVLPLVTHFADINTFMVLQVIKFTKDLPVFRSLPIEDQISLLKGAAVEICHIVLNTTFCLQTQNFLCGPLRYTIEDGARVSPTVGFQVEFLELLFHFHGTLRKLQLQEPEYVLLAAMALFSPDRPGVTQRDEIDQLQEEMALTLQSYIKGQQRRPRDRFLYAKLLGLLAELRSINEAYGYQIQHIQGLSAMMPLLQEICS
Luciferin 4-monooxygenase (Photinus pyralis), sequence (P08659 whole entry, looked up): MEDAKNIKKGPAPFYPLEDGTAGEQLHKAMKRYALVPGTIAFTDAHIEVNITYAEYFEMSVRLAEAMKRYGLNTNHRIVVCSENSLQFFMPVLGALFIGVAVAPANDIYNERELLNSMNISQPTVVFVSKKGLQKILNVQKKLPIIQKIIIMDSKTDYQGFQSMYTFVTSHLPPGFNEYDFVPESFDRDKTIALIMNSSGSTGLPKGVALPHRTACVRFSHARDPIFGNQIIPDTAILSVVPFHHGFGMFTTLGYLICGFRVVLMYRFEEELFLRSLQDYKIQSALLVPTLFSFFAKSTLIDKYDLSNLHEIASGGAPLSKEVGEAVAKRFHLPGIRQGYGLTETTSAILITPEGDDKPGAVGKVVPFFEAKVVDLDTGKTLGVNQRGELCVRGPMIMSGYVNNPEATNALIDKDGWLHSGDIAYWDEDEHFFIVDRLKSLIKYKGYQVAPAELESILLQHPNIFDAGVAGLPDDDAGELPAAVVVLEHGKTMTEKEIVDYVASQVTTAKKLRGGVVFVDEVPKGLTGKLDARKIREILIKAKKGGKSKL

`N#CCCCCC#N`: the Potency entry in [1], in experiment [2], in experiment [3], in experiment [4], in experiment [5] and in experiment [6] was “inactive” in each case. The Potency result in experiment [7], in experiment [8], in [9], in [10], in [11] and in experiment [12] was “inactive” each time.
As to `O=S(=O)(O)C(F)(F)C(F)(F)C(F)(F)C(F)(F)C(F)(F)C(F)(F)C(F)(F)C(F)(F)F`, the Potency result in experiment [1] was “inactive and 19.5 µM (active)”; in [4], 75.8 µM (active) and 71 µM (active); in [10] it was “inactive and 5.45 µM (active)”. Also, the Potency entry in experiment [2], in experiment [14], in experiment [16], in experiment [17], in experiment [3] and in [5] was “inactive” throughout. In addition, the Potency entry in experiment [6], in experiment [9], in experiment [11] and in experiment [12] was “inactive” in each case. The outcome in experiment [13], in experiment [15] and in experiment [18] was inactive.
`O=C(O)CF`: the Potency result in experiment [1], in [2], in experiment [3], in [4], in experiment [5] and in experiment [6] was “inactive” in each case. Besides, the Potency entry in experiment [9] and in experiment [12] was “inactive” each time.
As for `CCNc1nc(Cl)nc(NC(C)(C)C#N)n1`, the Potency entry in experiment [1], in [2], in experiment [3], in [5], in experiment [6] and in experiment [7] was “inactive” in each case. The Potency entry in experiment [8], in experiment [9] and in [12] was “inactive” each time.
Turning to `Clc1cccc(C(Cl)(Cl)Cl)n1`, the Potency result in experiment [1], in experiment [2], in experiment [3], in experiment [4], in [5] and in experiment [6] was “inactive” each time. In addition, the Potency result in experiment [9] was “inactive”.
As to `CCOP(=O)(O)OCC` (tested in a mixture with another compound), the Potency result is “inactive and 17.2 µM (active)” in experiment [1]; “inactive and 60.6 µM (active)” in [2]; “inactive and 54 µM (active)” in experiment [3]; “inactive and 60.6 µM (active)” in experiment [9]. In addition, the Potency result in experiment [4] is “inactive”.
As to `CCCCOCCOC(C)=O`, the Potency result in experiment [1], in [2], in [3], in experiment [4], in [5] and in experiment [6] was “inactive” each time. Besides, the Potency entry in experiment [7], in [8], in experiment [9], in experiment [10], in [11] and in experiment [12] was “inactive” in each case.
Turning to `N#Cc1cccnc1`, the Potency result in experiment [1], in experiment [2], in [3], in experiment [5], in experiment [6] and in experiment [7] was “inactive” each time. Besides, the Potency entry in [8], in [9], in experiment [10], in [11] and in [12] was “inactive” in each case.
Regarding `CC(C)Nc1nc(Cl)nc(NC(C)C)n1`, the Potency entry in [1], in experiment [2], in [3], in experiment [4], in experiment [5] and in experiment [6] was “inactive” in each case. In addition, the Potency entry in experiment [7], in [8], in experiment [9], in [10], in [11] and in [12] was “inactive” throughout.
On to `ClC(Cl)(Cl)c1ccccc1`, for which the Potency result in experiment [1], in experiment [2], in experiment [3], in experiment [5], in [6] and in [7] was “inactive” throughout. Further, the Potency entry in experiment [8], in [9] and in experiment [12] was “inactive” throughout.
